Drawing on the supplement of paper PMC10681739, this text covers ETS1 binding intensity for 19 sequences.

The target of the test is T1, ETS1 (UniProt P14921).
T1 sequence: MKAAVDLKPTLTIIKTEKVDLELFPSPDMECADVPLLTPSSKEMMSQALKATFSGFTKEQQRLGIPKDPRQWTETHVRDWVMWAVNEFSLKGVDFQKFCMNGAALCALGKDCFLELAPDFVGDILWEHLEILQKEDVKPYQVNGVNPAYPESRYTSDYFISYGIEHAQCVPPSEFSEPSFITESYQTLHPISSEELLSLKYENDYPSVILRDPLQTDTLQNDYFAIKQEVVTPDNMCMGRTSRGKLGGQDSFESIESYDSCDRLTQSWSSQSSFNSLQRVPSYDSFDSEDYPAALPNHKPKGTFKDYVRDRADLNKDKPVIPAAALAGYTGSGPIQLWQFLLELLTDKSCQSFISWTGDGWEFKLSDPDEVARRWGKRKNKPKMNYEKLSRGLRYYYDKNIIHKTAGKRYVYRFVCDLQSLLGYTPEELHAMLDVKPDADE
Kind of test: ETS1 binding intensity (PBM fluorescence) in presence of RUNX1, normalised to ETS1-only experiment (arbitrary fluorescence units); higher = stronger binding. To be noted: ETS1 concentration 1 nM; RUNX1 concentration 25 nM.
On to AAGCTTCCTGGCCCTTTAAAAATGGCGGTTCCGCAC, for which the ETS1 binding intensity turned out to be 714.

Take CTTGCTCCCCACTTCCTACCACATTCAATGCCCGGA: the ETS1 binding intensity came to 558.

For the sequence TTGGAGACACACAAAGGATGTGGGCTGTGCGTGTGT, the ETS1 binding intensity worked out at 1780.

As for ACACCGCTCAGGAAGACAAAGCCACACCTCACACCG, the ETS1 binding intensity is 356.

For TGAATCATGACAGAGGAAGTGTGGTTCTGTGATTAC, the ETS1 binding intensity came out at 2090.

On to ATCAAAGAACGGATATTGCTGTGACACCGCGGGGAC, for which the ETS1 binding intensity stood at 1560.

As to GGGCTTCAGCGGATGAACAAGGTTACCACGGGGAGT, the ETS1 binding intensity was 504.

For the sequence TGATGCAGGAAGGGGTGGAGTCACCACAGGAGGTAG, the ETS1 binding intensity was determined as 952.

On to TTCTGCTACATCCTGCCCACTCCCTGTGGCTTCCAC, for which the ETS1 binding intensity was 1060.

For TCCAGTGCCGCCGCCGGAAAACCGCAGCGGCGGCGG, the ETS1 binding intensity was 4530.

Consider TCAAGAGGGTGTGGAGGAAGTGGGTTACAAGCACTT, for which the ETS1 binding intensity is 1940.

For TGTTTACTTCCTGGAGGCACTTTGGTTTTTCTTTCT, the ETS1 binding intensity was 325.

CAACAAGAGGAAATCAGAAACACTGAAGCCACAGCT: the ETS1 binding intensity was 463.

As for CAGCTTTCCGGCCTGCAGCACAGGCAATGTGGTTTT, the ETS1 binding intensity worked out at 554.

As to TGAGAAGGCAGGATAAGTGACCACATATTTATGCCA, the ETS1 binding intensity was found to be 874.

For TTTTCCCACTTCCTAGGTTGTGGTGGGGATTACACA, the ETS1 binding intensity is 571.

Turning to CCAGAGCAGGATGTTCTGCTGTGGCTAGATAAGCCC, the ETS1 binding intensity amounted to 916.

In the case of AGGGCGCCGCTTCCGGGAGCCCGCAAGCGGCCTCCG, the ETS1 binding intensity is 715.

With TTTCCTACAGAAGGATGTGGTTGGTGGGTTTGGTTT, the ETS1 binding intensity came out at 3210.
